# “And” between values parts separate entries of the source, which are not always exact repeats. Equal values may be shown once. Inconclusive results are not listed. The source made the active and inactive calls. Unless noted, calls come from the whole dose curve; as a rule, active = well fitted curve in the direction sought with a large enough effect; inconclusive = small, poorly fitted or top-dose-only effect, or another doubt; inactive = no such curve, though single readings can be large; an effect the other way counts as inactive or inconclusive.
# What was measured:
# Papain (Carica papaya) = Papain (Carica papaya) (UniProt P00784); experiment: Primary qHTS assay for inhibitors of the protease papain (AID 1645873);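 note: papain turnover of Z-FR-AMC read as the AMC fluorescence gain over 10 min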; note: potency is the fitted concentration of half-maximal effect; for activity change, negative = inhibition: % is set by controls: 0 for no effect and ±100 for the full control effect
# [1] = target: Catechol O-methyltransferase (Homo sapiens) (UniProt P21964); experiment: Confirmatory Screen for Target Class Profiling of Small Molecule Inhibitors of Methyltransferases (AID 1745852; calls by dose curve; note: potency is the fitted concentration of half-maximal effect; for activity change, negative = inhibition: % is set by controls: 0 for no effect and ±100 for the full control effect); conditions: MTase-Glo luminescence, SAH detection, recombinant enzyme; measured here: COMT max response; stronger effect = lower value
# [2] = target: Guanidinoacetate N-methyltransferase (Homo sapiens) (UniProt Q14353); experiment: as above; conditions: MTase-Glo luminescence, SAH detection, recombinant enzyme; activity change, negative = inhibition: at 57.3 µM (top of the series)
# [3] = target: Nicotinamide N-methyltransferase (Homo sapiens) (UniProt P40261); experiment: as above; conditions: MTase-Glo luminescence, SAH detection, recombinant enzyme; measured here: NNMT max response; stronger effect = lower value
# [4] = target: Phenylethanolamine N-methyltransferase (Homo sapiens) (UniProt P11086); experiment: as above; conditions: MTase-Glo luminescence, SAH detection, recombinant enzyme; measured here: PNMT max response; stronger effect = lower value
# [5] = Primary qHTS for inhibitors of nuclear receptor binding SET domain protein 2 (NSD2) in an isogenic RCH-ACV NSD2 p.E1099K mutant (9B) (AID 1645876); note: nearly all actives have a fitted effect of over 70% in size; note: potency is the fitted concentration of half-maximal effect
# [6] = target: N-terminal Xaa-Pro-Lys N-methyltransferase 1 (Homo sapiens) (UniProt Q9BV86); experiment: Confirmatory qHTS for Inhibitors of N-terminal methyltransferase 1 (NTMT1): MTaseGlo Assay (AID 1645874); conditions: NTMT1 enzyme, MTase-Glo SAH luminescence; note: potency is the fitted concentration of half-maximal effect; nearly all actives have a fitted effect of over 65% in size
# How it was run: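 Compounds are incubated with 125 nM NTMT1 and 100 uM SAM for 15 min before the SPKRIA peptide (1 uM) starts a 30 min room-temperature methylation. SAH is measured by coupled luciferase luminescence and curves fitted to a Hill equation.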
# [7] = Primary qHTS for inhibitors of nuclear receptor binding SET domain protein 2 (NSD2) in an RCH-ACV wild type WT cells (2C) (AID 1645877); note: nearly all actives have a fitted effect of over 70% in size; note: potency is the fitted concentration of half-maximal effect
# [8] = target: Rap guanine nucleotide exchange factor 3 (Homo sapiens) (UniProt O95398); experiment: Confirmatory qHTS for antagonist of cAMP-regulated guanine nucleotide exchange factor 3 (EPAC1) (AID 1645880); note: nearly all actives have a fitted effect of over 55% in size; note: potency is the fitted concentration of half-maximal effect
# How it was run: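 Nucleotide exchange uses 100 nM EPAC1, 250 nM RAP1B-BODIPY-GDP and 50 uM GDP, with compounds in a concentration-titration series. After 5 min at room temperature, fluorescence (480 nm ex/540 nm em) is read every 5 min for 30 min. Data are normalized to control ATA and DMSO.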
# [9] = target: Rap guanine nucleotide exchange factor 3 (Homo sapiens) (UniProt O95398); experiment: Confirmatory qHTS for agonist of cAMP-regulated guanine nucleotide exchange factor 3 (EPAC1) (AID 1645881);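 note: EPAC1 catalysed release of BODIPY-GDP from Rap1B seen as fluorescence loss; 100% = effect of cAMP agonist control; nearly all actives have a fitted effect of over 75% in size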
# [10] = target: Rap guanine nucleotide exchange factor 4 (Homo sapiens) (UniProt Q8WZA2); experiment: Confirmatory qHTS for agonist of cAMP-regulated guanine nucleotide exchange factor 4 (EPAC2) (AID 1645884);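 note: nucleotide exchange releases bodipy-GDP from Rap1 and this lowers its fluorescence; % is set by controls: 0 for no effect and ±100 for the full control effect; nearly all actives have a fitted effect of over 65% in size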
# [11] = target: Rap guanine nucleotide exchange factor 4 (Homo sapiens) (UniProt Q8WZA2); experiment: Confirmatory qHTS for antagonist of cAMP-regulated guanine nucleotide exchange factor 4 (EPAC2) (AID 1645885); note: nearly all actives have a fitted effect of over 25% in size; note: potency is the fitted concentration of half-maximal effect; for activity change, negative = inhibition: % is set by controls: 0 for no effect and ±100 for the full control effect
# [12] = NCATS anti-infectives library activity on HEK293 viability as a counter-qHTS vs the C. elegans viability qHTS (AID 1745854);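 note: HEK293 cells exposed to compounds for 24 hr before the viability read; % is set by controls: 0 for no effect and ±100 for the full control effect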
# How it was run: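 Compounds were acoustically plated (several concentrations, 1:5, final up to 41.7 uM), then 1500 HEK293 cells added per well and incubated 24 hr at 37C, 5% CO2. CellTiter-Glo was added and luminescence read after 10 min.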
# [13] = target: Rap guanine nucleotide exchange factor 3 (Homo sapiens) (UniProt O95398); experiment: Counterscreen qHTS for antagonist of cAMP-regulated guanine nucleotide exchange factor 3 (EPAC1) (AID 1645888);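 note: fluorescence loss as bound BODIPY-GDP is released from Rap1B; % of control where 0% means no effect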
# How it was run: (§1)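 Rap1B–BODIPY-GDP (250 nM) with 50 uM GDP; compounds pin-transferred to 9.74 nM–152 uM final (activator) or from 7.32 nM upwards (inhibitor). Fluorescence Ex/Em 480/540 nm read at 5 and 30 min, then after adding cAMP or buffer, at room temperature.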
# [14] = target: Rap guanine nucleotide exchange factor 3 (Homo sapiens) (UniProt O95398); experiment: Counterscreen qHTS for agonist of cAMP-regulated guanine nucleotide exchange factor 3 (EPAC1) (AID 1645889); note: % of control where 0% means no effect; nearly all actives have a fitted effect of over 40% in size
# How it was run: as §1
# Papain (Carica papaya), sequence (P00784 whole entry, looked up): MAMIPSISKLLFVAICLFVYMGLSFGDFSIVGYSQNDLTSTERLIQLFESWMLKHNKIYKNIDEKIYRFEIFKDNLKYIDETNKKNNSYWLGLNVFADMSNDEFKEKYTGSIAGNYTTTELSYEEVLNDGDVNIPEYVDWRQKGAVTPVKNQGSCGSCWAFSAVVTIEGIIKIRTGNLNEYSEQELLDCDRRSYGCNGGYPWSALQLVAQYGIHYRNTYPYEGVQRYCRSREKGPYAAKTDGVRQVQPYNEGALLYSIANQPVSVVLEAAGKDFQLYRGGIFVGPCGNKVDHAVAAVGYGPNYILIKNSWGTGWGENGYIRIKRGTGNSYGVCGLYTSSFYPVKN
# Rap guanine nucleotide exchange factor 4 (Homo sapiens), sequence (Q8WZA2 whole entry, looked up): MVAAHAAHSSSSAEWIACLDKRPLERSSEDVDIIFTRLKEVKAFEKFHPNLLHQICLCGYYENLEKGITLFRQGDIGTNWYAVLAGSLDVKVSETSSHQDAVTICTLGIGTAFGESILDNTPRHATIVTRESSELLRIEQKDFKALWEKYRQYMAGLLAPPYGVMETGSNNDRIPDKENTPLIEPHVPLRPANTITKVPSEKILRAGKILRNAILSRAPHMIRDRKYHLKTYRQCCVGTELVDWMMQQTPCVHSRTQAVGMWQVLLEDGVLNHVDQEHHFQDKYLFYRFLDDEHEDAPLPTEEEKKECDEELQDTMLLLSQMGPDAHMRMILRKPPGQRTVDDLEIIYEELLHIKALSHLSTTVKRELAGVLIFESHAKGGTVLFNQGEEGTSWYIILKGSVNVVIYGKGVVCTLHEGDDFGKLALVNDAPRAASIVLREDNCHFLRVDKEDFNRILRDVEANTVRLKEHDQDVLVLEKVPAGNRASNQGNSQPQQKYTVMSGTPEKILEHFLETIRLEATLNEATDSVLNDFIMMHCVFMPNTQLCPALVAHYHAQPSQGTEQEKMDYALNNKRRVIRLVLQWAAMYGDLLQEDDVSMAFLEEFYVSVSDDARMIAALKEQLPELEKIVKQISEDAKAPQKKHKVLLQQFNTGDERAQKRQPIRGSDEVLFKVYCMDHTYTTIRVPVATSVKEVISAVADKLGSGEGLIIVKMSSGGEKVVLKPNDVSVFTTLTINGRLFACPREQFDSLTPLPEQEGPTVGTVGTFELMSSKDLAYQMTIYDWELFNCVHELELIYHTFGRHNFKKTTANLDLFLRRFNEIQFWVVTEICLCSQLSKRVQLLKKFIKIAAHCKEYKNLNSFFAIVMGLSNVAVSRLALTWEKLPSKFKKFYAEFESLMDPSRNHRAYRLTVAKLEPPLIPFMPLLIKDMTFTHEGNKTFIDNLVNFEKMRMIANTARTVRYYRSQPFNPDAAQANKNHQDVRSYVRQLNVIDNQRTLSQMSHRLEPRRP
# Rap guanine nucleotide exchange factor 3 (Homo sapiens), sequence (O95398 whole entry, looked up): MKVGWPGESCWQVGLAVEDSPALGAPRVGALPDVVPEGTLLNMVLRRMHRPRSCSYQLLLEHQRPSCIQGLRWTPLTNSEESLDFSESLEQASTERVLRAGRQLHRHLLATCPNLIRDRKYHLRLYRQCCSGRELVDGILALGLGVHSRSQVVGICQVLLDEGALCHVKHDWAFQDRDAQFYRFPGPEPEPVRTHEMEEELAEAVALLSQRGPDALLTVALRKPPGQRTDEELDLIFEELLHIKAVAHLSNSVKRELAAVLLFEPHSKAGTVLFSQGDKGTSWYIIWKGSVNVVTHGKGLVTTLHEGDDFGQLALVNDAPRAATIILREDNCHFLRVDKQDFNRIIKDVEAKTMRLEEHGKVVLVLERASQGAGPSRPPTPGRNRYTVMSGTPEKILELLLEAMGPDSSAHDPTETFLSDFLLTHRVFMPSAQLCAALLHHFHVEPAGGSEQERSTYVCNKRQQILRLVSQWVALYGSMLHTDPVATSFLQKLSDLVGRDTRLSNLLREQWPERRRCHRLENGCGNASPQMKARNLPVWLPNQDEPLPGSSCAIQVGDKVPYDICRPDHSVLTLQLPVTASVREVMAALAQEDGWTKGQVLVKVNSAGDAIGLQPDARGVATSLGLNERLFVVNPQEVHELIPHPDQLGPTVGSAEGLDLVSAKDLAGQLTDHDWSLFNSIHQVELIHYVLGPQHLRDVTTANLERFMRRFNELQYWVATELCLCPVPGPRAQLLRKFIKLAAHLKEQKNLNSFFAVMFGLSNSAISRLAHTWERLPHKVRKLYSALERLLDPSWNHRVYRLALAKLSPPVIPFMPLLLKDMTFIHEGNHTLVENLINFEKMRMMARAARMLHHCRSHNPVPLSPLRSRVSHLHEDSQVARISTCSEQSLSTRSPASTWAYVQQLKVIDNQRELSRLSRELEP
# Phenylethanolamine N-methyltransferase (Homo sapiens), sequence (P11086 whole entry, looked up, the tested form may be a part): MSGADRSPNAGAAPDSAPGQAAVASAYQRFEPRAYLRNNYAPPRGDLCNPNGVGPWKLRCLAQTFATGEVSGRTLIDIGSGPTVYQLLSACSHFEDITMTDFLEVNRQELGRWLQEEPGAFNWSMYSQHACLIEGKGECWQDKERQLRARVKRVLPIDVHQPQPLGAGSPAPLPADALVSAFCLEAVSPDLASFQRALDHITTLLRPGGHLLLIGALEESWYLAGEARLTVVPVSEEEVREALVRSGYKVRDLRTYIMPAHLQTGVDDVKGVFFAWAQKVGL
# Catechol O-methyltransferase (Homo sapiens), sequence (P21964 whole entry, looked up): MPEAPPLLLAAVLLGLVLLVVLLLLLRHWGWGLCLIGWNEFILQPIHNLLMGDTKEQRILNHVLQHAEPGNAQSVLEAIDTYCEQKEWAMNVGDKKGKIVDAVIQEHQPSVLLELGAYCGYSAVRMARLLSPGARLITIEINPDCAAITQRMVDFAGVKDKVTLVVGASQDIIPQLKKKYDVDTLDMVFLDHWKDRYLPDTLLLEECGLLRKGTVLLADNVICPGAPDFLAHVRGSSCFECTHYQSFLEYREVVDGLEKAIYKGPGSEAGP
# N-terminal Xaa-Pro-Lys N-methyltransferase 1 (Homo sapiens), sequence (Q9BV86 whole entry, looked up): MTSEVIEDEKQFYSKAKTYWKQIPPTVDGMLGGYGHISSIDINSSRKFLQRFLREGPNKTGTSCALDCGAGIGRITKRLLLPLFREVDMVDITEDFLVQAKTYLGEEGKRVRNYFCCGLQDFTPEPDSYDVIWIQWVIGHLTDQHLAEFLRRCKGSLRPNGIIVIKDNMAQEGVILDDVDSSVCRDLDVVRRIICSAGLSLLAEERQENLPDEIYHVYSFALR
# Nicotinamide N-methyltransferase (Homo sapiens), sequence (P40261 whole entry, looked up): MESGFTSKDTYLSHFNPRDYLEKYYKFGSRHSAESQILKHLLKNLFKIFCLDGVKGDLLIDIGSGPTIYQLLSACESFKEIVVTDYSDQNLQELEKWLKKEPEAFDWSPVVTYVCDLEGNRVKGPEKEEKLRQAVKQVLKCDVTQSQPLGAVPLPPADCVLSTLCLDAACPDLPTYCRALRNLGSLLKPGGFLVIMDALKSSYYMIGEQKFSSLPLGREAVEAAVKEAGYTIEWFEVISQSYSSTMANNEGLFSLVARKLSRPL
structure (smiles),measurement,setting,value
COc1ccc(Br)cc1S(=O)(=O)NC(=O)/C=C/c1ccccc1Cc1ccc2ccccc2c1,Potency,Papain (Carica papaya),inactive
same,activity,[1],3.65%
same,"activity change, negative = inhibition",[2],-3.05%
same,activity,[3],-14.5%
same,activity,[4],0.509%
CC(C)(C=O)Cc1cc(C(C)(C)C)c(O)c(C(C)(C)C)c1,Potency,Papain (Carica papaya),inactive
same,activity,[1],2.63%
same,"activity change, negative = inhibition",[2],1.77%
same,activity,[3],-8.99%
same,activity,[4],-4.11%
CCN1/C(=C/C(C)=O)Sc2ccc(OC)cc21,Potency,Papain (Carica papaya),inactive
same,Potency,[5],inactive
O=C1NC(=O)/C(=C/c2ccc(-c3ccc(F)cc3O)o2)S1,Potency,Papain (Carica papaya),inactive
same,Potency,[6],34.5 µM (active)
same,Potency,[5],14.8 µM (active)
same,Potency,[7],10.5 µM (active)
same,Potency,[8],55.9 µM (active)
same,Potency,[9],inactive
same,Potency,[10],inactive
same,Potency,[11],9.87 µM (active)
COC(=O)c1c(C)[nH]c(C)c1C(=O)c1ccccc1Cc1ccccc1,Potency,Papain (Carica papaya),inactive
same,Potency,[8],inactive
same,Potency,[9],inactive
CN1[C@@H]2CC[C@H]1CC(OC(c1ccccc1)c1ccccc1)C2 (some centres not stated),Potency,[5],inactive
CC(C)(C)c1ccc(S(=O)(=O)/C=C/C#N)cc1,Potency,Papain (Carica papaya),inactive
same,activity,[1],0.864%
same,"activity change, negative = inhibition",[2],-1.56%
same,activity,[3],-4.25%
same,activity,[4],5.53%
O=C1NC(=O)/C(=C/c2ccc3nccnc3c2)S1,Potency,Papain (Carica papaya),inactive
same,Potency,[5],inactive
COc1ccc(/C=C2\COc3ccc(C)cc3C2=O)cc1O,Potency,Papain (Carica papaya),inactive
same,activity,[1],3.43%
same,"activity change, negative = inhibition",[2],-4.7%
same,activity,[3],-20.1%
same,activity,[4],4.48%
O=C(O)CNC(=O)C(CS)Cc1ccccc1 (configuration not stated),Potency,Papain (Carica papaya),inactive
same,activity,[1],9.44%
same,"activity change, negative = inhibition",[2],4.59%
same,activity,[3],2.86%
same,activity,[4],8.57%
CCNc1nc2c(ncn2[C@H]2C[C@H](O)[C@@H](CO)O2)c(=O)[nH]1,Potency,Papain (Carica papaya),inactive
same,Potency,[5],inactive
same,Potency,[7],inactive
NC(CCCP(=O)(O)O)C(=O)O (configuration not stated),Potency,Papain (Carica papaya),inactive
COc1cc(CNC(=O)CCCC/C=C/C(C)C)ccc1O,Potency,[5],7.28 µM (active) and 4.68 µM (active)
same,Potency,[7],7.28 µM (active) and 4.17 µM (active)
Oc1cc(O)cc(/C=C/c2ccc(O)c(O)c2)c1,Potency,Papain (Carica papaya),22.4 µM (active)
same,Potency,[5],6.51 µM (active)
same,Potency,[7],7.31 µM (active)
same,activity,[1],119%
same,"activity change, negative = inhibition",[2],-14.6%
same,activity,[3],-18.4%
same,activity,[4],-8.17%
Brc1c(Br)c(Br)c2n[nH]nc2c1Br,Potency,Papain (Carica papaya),inactive
same,Potency,[5],inactive
same,Potency,[7],inactive
same,Potency,[8],55.9 µM (active)
same,Potency,[9],inactive
same,Potency,[10],inactive
same,Potency,[11],15.6 µM (active)
CNc1ncnc2c1ncn2[C@@H]1O[C@H](CO)[C@@H](O)[C@H]1O,Potency,Papain (Carica papaya),inactive
same,outcome,[12],inactive
CCOC(=O)N1CCN(/[N+]([O-])=N/Oc2ccc([N+](=O)[O-])cc2[N+](=O)[O-])CC1,Potency,Papain (Carica papaya),inactive
same,Potency,[5],7.42 µM (active)
same,Potency,[7],5.9 µM (active)
same,activity,[1],-99.7%
same,"activity change, negative = inhibition",[2],-4.08%
same,activity,[3],-19%
same,activity,[4],-3.94%
CN=c1nc(-c2ccccc2)n(-c2ccccc2)s1,Potency,[6],0.851 µM (active)
Oc1ccc(C2CNCc3sccc32)cc1O (configuration not stated),Potency,Papain (Carica papaya),inactive
same,activity,[1],133%
same,"activity change, negative = inhibition",[2],1.13%
same,activity,[3],-8.32%
same,activity,[4],0.43%
Nc1ncnc2c1c(I)cn2[C@@H]1C[C@H](N)[C@@H](O)[C@H]1O,Potency,[6],3.65 µM (active)
same,Potency,[5],18.4 µM (active)
same,Potency,[7],23.1 µM (active)
CCOC(=O)C1=C(C)NC(C)=C(C(=O)OCC)C1c1c(F)c(F)c(F)c(F)c1F,Potency,Papain (Carica papaya),25.1 µM (active)
same,Potency,[9],inactive
same,Potency,[10],inactive
same,Potency,[11],44.1 µM (active)
O=C1C(SCCO)=C(SCCO)C(=O)c2ccccc21,Potency,Papain (Carica papaya),inactive
same,Potency,[9],inactive
same,Potency,[10],inactive
same,Potency,[11],inactive
same,outcome,[13],inactive
same,activity,[1],-43.3%
same,Potency,[2],4.85 µM (active)
same,activity,[3],-76.1%
same,activity,[4],-72.3%
O=C(/C=C/c1ccc(O)cc1)c1ccc(O)cc1O,Potency,Papain (Carica papaya),inactive
same,Potency,[5],8.33 µM (active)
same,Potency,[7],5.25 µM (active)
Cc1ccc(O)c(N=Nc2ccccc2)n1,Potency,Papain (Carica papaya),inactive
same,Potency,[9],inactive
same,Potency,[10],inactive
O=C(O)c1cc([N+](=O)[O-])ccc1NCCCc1ccccc1,Potency,Papain (Carica papaya),inactive
same,Potency,[8],inactive
same,Potency,[9],inactive
same,Potency,[10],inactive
Oc1cc2c(cc1O)CN(C(=S)NCCc1ccc(Cl)cc1)CCC2,Potency,Papain (Carica papaya),inactive
same,Potency,[9],inactive
same,Potency,[10],inactive
same,activity,[1],160%
same,"activity change, negative = inhibition",[2],2.52%
same,activity,[3],-17.6%
same,activity,[4],0.243%
Oc1ccccc1O,Potency,Papain (Carica papaya),inactive
same,activity,[1],160%
same,"activity change, negative = inhibition",[2],-2.32%
same,activity,[3],-3.91%
same,activity,[4],8.37%
Cc1ccc2c(n1)Oc1ccc(C(C)C(=O)OCC(=O)N(C)C)cc1C2 (configuration not stated),Potency,[5],inactive
same,Potency,[7],inactive
CCNC(=O)[C@H]1O[C@@H](n2cnc3c(N)nc(NCCc4ccc(CCC(=O)O)cc4)nc32)[C@H](O)[C@@H]1O,Potency,[5],inactive
same,Potency,[7],inactive
COc1cc(/C=C/C(=O)CC(=O)/C=C/c2ccc(O)c(OC)c2)ccc1O,Potency,[5],11.8 µM (active)
same,Potency,[7],8.33 µM (active)
same,activity,[1],-53.7%
same,"activity change, negative = inhibition",[2],-2.93%
same,activity,[3],-4.44%
same,activity,[4],9.5%
same,outcome,[12],inactive
CCCCCCCCCCCCCCCCCC(=O)O,Potency,[5],inactive
same,Potency,[7],inactive
N#C/C(=C\c1ccc(O)c(O)c1)C(=O)c1ccc(O)c(O)c1,Potency,[8],0.794 µM (active)
same,Potency,[9],inactive
same,activation,[10],"1.63% [at 17.1 µM, percent relative to cAMP agonist control] (inactive)"
same,"activity change, negative = inhibition",[11],16.6% [at 12.7 µM] (inactive)
same,outcome,[14],inactive

# Reference: PubChem BioAssay (NCATS)
